# Key:
# Experiment in all cases: DAPPL (digital affinity profiling via proximity ligation, sequencing); 10 mM Tris-HCl pH 7.5, 50 mM NaCl, 1 mM DTT, 4% glycerol, room temperature, 30 min; GST-TFs on glutathione beads, 16-mer random dsDNA library, 0.1% formaldehyde crosslink after washing; high values mean tight binding
# [1] = target: T1, FLI1 (Homo sapiens, UniProt Q01543 1-452); conditions: protein: recombinant; tags: N-terminal GST; dsDNA, one strand shown
# T1 sequence: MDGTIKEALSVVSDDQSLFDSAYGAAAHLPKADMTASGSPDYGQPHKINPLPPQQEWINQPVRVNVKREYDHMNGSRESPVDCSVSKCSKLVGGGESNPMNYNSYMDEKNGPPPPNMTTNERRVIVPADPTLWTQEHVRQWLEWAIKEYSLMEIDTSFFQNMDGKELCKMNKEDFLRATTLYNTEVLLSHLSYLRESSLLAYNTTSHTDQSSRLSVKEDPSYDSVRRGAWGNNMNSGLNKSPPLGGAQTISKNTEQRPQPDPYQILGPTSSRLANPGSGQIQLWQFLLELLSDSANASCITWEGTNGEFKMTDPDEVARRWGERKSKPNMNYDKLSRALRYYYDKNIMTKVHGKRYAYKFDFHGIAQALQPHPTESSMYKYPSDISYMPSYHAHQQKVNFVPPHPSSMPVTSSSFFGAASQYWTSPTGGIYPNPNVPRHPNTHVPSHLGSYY
# Outline: (§1)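 Pools of DNA-barcoded human transcription factors, expressed in yeast as GST fusions on glutathione beads and combined with a tag-only sample, were incubated with 200 nmole of a 16-mer random double-stranded DNA library. Incubation took 30 min at room temperature in Tris/NaCl/DTT/glycerol buffer and was followed by washing, 0.1% formaldehyde crosslinking, proximity ligation (BsaI/T4 ligase, 1 h, 37 °C), PCR amplification and sequencing on an Illumina NextSeq500. Binding signal is the ratio of a hexamer's read frequency for a factor to its frequency for the tag-only sample.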
# [2] = target: T2, ELK1 (Homo sapiens, UniProt P19419 1-428); conditions: protein: recombinant; tags: N-terminal GST; dsDNA, one strand shown
# T2 sequence: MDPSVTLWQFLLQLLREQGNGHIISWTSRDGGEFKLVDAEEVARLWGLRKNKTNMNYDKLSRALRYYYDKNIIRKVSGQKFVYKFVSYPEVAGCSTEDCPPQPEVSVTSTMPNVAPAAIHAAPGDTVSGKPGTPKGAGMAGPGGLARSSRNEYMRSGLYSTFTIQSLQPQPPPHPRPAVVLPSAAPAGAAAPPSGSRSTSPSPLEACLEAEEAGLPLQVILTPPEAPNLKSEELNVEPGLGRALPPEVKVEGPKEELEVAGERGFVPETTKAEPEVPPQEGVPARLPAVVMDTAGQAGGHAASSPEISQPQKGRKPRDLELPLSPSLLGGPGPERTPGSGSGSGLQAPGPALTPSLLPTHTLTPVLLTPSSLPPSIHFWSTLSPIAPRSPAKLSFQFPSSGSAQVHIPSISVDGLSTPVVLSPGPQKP
# Outline: as §1
# [3] = target: T3, GABPA (Homo sapiens, UniProt Q06546 1-454); conditions: protein: recombinant; tags: N-terminal GST; dsDNA, one strand shown
# T3 sequence: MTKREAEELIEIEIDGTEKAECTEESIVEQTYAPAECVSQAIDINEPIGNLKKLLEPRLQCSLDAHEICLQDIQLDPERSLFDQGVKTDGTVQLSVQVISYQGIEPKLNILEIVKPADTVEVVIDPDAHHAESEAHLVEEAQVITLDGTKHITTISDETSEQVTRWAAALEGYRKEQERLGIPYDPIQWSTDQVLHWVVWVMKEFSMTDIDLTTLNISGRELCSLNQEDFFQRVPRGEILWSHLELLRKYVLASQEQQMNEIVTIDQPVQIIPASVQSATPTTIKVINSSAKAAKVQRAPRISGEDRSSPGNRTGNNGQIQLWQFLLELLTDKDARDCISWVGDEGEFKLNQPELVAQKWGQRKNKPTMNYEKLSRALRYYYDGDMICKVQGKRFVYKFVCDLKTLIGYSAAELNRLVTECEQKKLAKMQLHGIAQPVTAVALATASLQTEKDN
# Outline: as §1
# [4] = target: T4, ERG (Homo sapiens, UniProt P11308 1-479); conditions: protein: recombinant; tags: N-terminal GST; dsDNA, one strand shown
# T4 sequence: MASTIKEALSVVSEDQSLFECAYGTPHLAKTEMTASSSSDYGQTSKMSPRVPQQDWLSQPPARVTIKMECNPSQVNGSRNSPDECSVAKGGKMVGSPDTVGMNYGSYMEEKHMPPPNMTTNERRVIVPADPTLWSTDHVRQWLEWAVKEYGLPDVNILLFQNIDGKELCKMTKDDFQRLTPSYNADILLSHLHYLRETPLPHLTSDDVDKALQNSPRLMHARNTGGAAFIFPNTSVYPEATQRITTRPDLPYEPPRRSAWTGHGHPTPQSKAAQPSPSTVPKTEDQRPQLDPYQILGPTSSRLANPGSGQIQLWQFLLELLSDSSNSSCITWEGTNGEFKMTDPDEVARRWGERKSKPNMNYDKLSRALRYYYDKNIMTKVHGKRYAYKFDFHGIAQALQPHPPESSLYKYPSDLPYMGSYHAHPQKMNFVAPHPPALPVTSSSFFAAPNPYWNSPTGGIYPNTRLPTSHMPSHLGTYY
# Outline: as §1
# [5] = target: ELF1 (Homo sapiens, UniProt P32519 1-619); conditions: protein: recombinant; tags: N-terminal GST; dsDNA, one strand shown
# Sequence of ELF1 (P32519 whole entry): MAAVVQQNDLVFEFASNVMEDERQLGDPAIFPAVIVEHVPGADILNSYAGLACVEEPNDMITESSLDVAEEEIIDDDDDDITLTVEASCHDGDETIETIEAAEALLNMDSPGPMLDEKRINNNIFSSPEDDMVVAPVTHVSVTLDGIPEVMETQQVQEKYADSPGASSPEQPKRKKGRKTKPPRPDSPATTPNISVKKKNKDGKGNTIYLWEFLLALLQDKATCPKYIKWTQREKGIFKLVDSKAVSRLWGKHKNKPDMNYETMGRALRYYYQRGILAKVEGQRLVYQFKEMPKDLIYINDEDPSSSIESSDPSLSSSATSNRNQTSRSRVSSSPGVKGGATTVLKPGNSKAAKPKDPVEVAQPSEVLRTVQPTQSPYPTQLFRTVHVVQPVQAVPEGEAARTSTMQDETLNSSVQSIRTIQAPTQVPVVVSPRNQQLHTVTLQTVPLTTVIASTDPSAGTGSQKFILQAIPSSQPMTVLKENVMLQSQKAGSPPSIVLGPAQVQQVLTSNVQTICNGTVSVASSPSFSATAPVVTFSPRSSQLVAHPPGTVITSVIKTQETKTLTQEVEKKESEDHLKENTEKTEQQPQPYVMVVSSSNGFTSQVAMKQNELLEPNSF
# Outline: as §1
# [6] = target: T5, EHF (Homo sapiens, UniProt Q9NZC4 1-300); conditions: protein: recombinant; tags: N-terminal GST; dsDNA, one strand shown
# T5 sequence: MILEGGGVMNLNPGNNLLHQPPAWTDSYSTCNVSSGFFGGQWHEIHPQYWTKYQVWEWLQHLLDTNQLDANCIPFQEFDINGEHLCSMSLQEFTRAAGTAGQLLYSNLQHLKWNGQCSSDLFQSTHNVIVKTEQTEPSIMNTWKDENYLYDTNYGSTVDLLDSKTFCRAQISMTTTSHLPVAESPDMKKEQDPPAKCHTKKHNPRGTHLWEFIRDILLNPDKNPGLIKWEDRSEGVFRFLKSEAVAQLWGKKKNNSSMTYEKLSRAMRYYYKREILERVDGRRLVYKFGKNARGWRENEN
# Outline: as §1
# [7] = target: SPI1 (Homo sapiens, UniProt P17947 1-270); conditions: protein: recombinant; tags: N-terminal GST; dsDNA, one strand shown
# Outline: as §1
# [8] = target: SPIB (Homo sapiens, UniProt Q01892 1-262); conditions: protein: recombinant; tags: N-terminal GST; dsDNA, one strand shown
# Sequence of SPIB (Q01892 whole entry): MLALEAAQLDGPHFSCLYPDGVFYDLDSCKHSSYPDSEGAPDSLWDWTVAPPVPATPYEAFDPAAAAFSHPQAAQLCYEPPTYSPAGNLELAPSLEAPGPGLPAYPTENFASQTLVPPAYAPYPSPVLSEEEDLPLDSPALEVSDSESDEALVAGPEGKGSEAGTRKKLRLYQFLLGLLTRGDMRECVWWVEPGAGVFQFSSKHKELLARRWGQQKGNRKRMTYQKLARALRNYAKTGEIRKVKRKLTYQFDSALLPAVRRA
# Outline: as §1
# [9] = target: T6, ELK3 (Homo sapiens, UniProt P41970 1-407); conditions: protein: recombinant; tags: N-terminal GST; dsDNA, one strand shown
# T6 sequence: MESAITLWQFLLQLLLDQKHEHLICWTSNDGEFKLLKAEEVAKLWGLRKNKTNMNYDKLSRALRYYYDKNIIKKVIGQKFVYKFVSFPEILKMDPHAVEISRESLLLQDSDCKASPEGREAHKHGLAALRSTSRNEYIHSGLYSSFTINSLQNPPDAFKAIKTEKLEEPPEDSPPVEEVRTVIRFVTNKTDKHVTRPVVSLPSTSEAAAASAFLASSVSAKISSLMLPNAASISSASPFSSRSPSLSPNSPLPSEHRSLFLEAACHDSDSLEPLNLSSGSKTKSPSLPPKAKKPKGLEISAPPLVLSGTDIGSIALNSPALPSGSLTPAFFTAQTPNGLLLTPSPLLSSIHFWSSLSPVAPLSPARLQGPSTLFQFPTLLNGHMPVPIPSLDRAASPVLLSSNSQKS
# Outline: as §1
# [10] = target: T7, FEV (Homo sapiens, UniProt Q99581 1-238); conditions: protein: recombinant; tags: N-terminal GST; dsDNA, one strand shown
# T7 sequence: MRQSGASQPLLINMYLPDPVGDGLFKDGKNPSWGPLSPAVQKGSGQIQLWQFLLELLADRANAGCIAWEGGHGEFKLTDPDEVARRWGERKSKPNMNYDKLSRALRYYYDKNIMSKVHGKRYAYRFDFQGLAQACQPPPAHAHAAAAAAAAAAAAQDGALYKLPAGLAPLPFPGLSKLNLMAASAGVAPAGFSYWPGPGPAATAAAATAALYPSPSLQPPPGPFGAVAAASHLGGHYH
# Outline: as §1
# [11] = target: ETV5 (Homo sapiens, UniProt P41161 1-510); conditions: protein: recombinant; tags: N-terminal GST; dsDNA, one strand shown
# Sequence of ETV5 (P41161 whole entry): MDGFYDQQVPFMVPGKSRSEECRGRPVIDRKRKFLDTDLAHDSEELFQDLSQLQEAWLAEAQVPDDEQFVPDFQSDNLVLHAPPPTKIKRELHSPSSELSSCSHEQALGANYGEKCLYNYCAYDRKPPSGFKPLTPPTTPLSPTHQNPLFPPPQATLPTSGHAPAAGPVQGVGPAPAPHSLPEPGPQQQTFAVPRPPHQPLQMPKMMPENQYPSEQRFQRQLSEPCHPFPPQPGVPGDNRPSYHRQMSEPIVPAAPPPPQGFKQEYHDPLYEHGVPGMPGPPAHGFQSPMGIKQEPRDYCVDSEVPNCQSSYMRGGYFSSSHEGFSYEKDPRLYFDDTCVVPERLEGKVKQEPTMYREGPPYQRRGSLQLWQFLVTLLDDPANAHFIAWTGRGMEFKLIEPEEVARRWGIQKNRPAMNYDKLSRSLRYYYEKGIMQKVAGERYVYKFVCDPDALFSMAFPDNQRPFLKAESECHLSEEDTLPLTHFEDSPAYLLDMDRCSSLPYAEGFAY
# Outline: as §1
# [12] = target: HSF1 (Homo sapiens, UniProt Q00613 1-529); conditions: protein: recombinant; tags: N-terminal GST; chain copies: 3; dsDNA, one strand shown
# Sequence of HSF1 (Q00613 whole entry): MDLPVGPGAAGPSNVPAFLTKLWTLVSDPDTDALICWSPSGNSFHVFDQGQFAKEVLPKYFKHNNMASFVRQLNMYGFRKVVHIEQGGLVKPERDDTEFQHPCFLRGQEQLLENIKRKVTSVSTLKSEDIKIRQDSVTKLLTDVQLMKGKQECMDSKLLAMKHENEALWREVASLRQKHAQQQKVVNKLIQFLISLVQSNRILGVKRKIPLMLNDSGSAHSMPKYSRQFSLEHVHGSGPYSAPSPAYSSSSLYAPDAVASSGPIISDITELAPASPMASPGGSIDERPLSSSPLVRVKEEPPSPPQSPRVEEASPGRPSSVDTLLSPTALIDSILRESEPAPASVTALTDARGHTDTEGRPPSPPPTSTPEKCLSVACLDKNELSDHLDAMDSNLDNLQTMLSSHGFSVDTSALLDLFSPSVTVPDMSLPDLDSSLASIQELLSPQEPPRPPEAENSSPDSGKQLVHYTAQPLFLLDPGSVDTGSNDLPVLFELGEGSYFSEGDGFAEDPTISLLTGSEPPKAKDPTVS
# Outline: as §1
# [13] = target: T8, SPIC (Homo sapiens, UniProt Q8N5J4 1-248); conditions: protein: recombinant; tags: N-terminal GST; dsDNA, one strand shown
# T8 sequence: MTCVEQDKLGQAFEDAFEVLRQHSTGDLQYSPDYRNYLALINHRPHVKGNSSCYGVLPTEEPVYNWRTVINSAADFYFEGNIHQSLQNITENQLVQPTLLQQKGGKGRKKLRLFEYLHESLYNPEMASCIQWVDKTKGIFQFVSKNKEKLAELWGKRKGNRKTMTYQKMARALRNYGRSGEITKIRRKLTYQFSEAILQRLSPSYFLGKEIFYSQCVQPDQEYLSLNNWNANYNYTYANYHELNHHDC
# Outline: as §1
# [14] = target: ELF4 (Homo sapiens, UniProt Q99607 1-663); conditions: protein: recombinant; tags: N-terminal GST; dsDNA, one strand shown
# Sequence of ELF4 (Q99607 whole entry): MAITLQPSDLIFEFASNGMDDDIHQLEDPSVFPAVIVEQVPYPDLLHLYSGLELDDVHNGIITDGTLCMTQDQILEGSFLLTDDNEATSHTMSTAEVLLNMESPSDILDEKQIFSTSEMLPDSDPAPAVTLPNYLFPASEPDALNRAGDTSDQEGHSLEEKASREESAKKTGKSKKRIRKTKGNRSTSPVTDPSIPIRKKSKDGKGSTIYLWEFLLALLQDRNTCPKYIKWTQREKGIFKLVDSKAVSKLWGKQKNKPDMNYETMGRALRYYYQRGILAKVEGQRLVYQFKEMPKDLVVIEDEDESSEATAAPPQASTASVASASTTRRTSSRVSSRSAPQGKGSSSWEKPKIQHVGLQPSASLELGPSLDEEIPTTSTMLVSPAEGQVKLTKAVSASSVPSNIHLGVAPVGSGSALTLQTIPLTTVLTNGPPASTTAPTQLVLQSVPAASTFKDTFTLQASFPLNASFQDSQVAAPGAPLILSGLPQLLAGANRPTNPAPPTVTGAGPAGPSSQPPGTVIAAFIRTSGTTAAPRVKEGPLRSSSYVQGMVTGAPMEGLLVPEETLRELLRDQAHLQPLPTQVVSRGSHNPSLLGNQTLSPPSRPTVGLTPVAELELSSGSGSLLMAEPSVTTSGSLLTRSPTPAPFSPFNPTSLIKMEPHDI
# Outline: as §1
# [15] = target: T9, ELK4 (Homo sapiens, UniProt P28324-2 1-405); conditions: protein: recombinant; tags: N-terminal GST; dsDNA, one strand shown
# T9 sequence: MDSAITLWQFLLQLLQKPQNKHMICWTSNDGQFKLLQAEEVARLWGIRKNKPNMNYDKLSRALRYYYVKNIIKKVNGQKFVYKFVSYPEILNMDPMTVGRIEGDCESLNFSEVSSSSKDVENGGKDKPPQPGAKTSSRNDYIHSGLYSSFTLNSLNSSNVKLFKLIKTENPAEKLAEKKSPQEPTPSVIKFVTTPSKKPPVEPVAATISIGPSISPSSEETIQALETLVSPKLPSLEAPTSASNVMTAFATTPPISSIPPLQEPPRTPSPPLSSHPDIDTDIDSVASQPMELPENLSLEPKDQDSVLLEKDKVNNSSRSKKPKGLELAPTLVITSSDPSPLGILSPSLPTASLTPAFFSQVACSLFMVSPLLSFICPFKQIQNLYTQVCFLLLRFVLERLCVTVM
# Outline: as §1
# [16] = target: T10, ETV2 (Homo sapiens, UniProt O00321 1-342); conditions: protein: recombinant; tags: N-terminal GST; dsDNA, one strand shown
# T10 sequence: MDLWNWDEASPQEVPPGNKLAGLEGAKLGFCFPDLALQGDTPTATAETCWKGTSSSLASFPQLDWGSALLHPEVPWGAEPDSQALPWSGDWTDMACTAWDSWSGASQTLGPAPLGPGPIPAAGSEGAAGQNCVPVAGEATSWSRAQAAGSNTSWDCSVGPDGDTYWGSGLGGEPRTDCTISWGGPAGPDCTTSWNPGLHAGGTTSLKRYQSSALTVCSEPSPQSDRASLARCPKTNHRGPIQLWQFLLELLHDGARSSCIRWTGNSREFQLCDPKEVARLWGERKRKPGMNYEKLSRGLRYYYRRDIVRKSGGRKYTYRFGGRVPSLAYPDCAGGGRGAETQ
# Outline: as §1
# [17] = target: T11, ELF3 (Homo sapiens, UniProt P78545 1-371); conditions: protein: recombinant; tags: N-terminal GST; dsDNA, one strand shown
# T11 sequence: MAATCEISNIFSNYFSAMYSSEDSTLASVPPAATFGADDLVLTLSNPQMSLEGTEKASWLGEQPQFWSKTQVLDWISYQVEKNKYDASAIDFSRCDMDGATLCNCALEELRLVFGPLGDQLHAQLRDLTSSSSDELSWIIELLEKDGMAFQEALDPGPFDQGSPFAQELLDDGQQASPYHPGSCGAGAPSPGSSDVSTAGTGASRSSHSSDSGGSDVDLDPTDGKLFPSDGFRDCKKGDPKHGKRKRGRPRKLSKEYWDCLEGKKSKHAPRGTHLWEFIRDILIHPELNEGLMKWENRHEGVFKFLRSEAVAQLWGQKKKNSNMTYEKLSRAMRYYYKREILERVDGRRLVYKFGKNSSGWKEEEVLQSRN
# Outline: as §1
# [18] = target: CRX (Homo sapiens, UniProt O43186 1-299); conditions: protein: recombinant; tags: N-terminal GST; dsDNA, one strand shown
# Sequence of CRX (O43186 whole entry): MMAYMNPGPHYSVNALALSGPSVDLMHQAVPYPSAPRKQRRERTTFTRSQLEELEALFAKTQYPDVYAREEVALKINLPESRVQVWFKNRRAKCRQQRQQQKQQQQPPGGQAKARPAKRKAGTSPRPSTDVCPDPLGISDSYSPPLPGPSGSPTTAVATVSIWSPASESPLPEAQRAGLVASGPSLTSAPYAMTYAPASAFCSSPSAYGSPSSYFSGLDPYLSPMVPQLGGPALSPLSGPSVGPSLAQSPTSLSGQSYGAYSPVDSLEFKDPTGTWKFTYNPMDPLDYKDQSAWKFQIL
# Outline: as §1
# [19] = target: ETV1 (Homo sapiens, UniProt P50549 1-477); conditions: protein: recombinant; tags: N-terminal GST; dsDNA, one strand shown
# Sequence of ETV1 (P50549 whole entry): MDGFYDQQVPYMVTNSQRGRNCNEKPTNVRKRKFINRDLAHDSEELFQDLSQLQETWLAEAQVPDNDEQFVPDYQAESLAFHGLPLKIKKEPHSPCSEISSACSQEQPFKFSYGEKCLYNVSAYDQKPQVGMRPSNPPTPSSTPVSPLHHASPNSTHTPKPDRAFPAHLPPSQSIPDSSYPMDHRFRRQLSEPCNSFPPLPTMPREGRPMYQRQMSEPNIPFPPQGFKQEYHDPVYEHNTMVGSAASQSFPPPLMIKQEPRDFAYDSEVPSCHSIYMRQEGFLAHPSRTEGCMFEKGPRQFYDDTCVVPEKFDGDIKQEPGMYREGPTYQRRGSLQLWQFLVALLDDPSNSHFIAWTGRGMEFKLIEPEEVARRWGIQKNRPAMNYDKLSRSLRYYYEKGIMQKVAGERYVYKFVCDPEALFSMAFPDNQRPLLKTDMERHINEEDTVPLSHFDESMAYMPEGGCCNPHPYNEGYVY
# Outline: as §1
sequence,measurement,setting,value
TACTAC,binding signal,[1],"1.29 fold enrichment (6-mer frequency, TF over GST control)"
same,binding signal,[2],"1.35 fold enrichment (6-mer frequency, TF over GST control)"
same,binding signal,[3],"1.31 fold enrichment (6-mer frequency, TF over GST control)"
same,binding signal,[4],"1.24 fold enrichment (6-mer frequency, TF over GST control)"
same,binding signal,[5],"1.39 fold enrichment (6-mer frequency, TF over GST control)"
same,binding signal,[6],"1.36 fold enrichment (6-mer frequency, TF over GST control)"
same,binding signal,[7],"1.2 fold enrichment (6-mer frequency, TF over GST control)"
same,binding signal,[8],"1.41 fold enrichment (6-mer frequency, TF over GST control)"
same,binding signal,[9],"1.2 fold enrichment (6-mer frequency, TF over GST control)"
same,binding signal,[10],"1.35 fold enrichment (6-mer frequency, TF over GST control)"
same,binding signal,[11],"1.33 fold enrichment (6-mer frequency, TF over GST control)"
same,binding signal,[12],"1.17 fold enrichment (6-mer frequency, TF over GST control)"
same,binding signal,[13],"1.26 fold enrichment (6-mer frequency, TF over GST control)"
same,binding signal,[14],"1.36 fold enrichment (6-mer frequency, TF over GST control)"
same,binding signal,[15],"1.19 fold enrichment (6-mer frequency, TF over GST control)"
same,binding signal,[16],"1.38 fold enrichment (6-mer frequency, TF over GST control)"
same,binding signal,[17],"1.08 fold enrichment (6-mer frequency, TF over GST control)"
same,binding signal,[18],"1.13 fold enrichment (6-mer frequency, TF over GST control)"
same,binding signal,[19],"1.24 fold enrichment (6-mer frequency, TF over GST control)"
